High-throughput results (PubChem BioAssay)
cardiac RTF act – cardiac RTF calcium sensitivity activators, primary screen, biochemical, IANBD-TnC fluorescence, EC20 calcium. Troponin I, cardiac muscle (Homo sapiens) + Troponin T, cardiac muscle (Homo sapiens) + …. IANBD-labeled TnC RTF fluorescence at EC20 calcium; 0% EC20 calcium, 100% full calcium. activation, % at 7.2 µM. 340,000 compounds, 0.24% hits;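 active means activation above the mean over all tested compounds plus 3 SD, cut at about 30% in these data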;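 further: rise in fluorescence read as greater calcium sensitivity of cardiac thin filaments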
Keap1-Nrf2 PPI – Keap1-Nrf2 protein-protein interaction inhibitors, primary screen, biochemical, fluorescence polarization, single point. Keap1 Kelch-Nrf2 peptide fluorescence polarization, 1536-well. inhibition, % at 9.4 µM. 340,000 compounds, 0.15% hits. Kelch-like ECH-associated protein 1 (Homo sapiens), Q14145; in the data active means inhibition above about 12%;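 further: human Keap1 Kelch domain with fluorescein labeled Nrf2 9mer peptide probe; 0% = neutral control wells and 100% = peptide positive control; higher means more block of Keap1 binding to Nrf2 peptide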
Target sequence (Q14145 whole entry, looked up, the tested form may be a part): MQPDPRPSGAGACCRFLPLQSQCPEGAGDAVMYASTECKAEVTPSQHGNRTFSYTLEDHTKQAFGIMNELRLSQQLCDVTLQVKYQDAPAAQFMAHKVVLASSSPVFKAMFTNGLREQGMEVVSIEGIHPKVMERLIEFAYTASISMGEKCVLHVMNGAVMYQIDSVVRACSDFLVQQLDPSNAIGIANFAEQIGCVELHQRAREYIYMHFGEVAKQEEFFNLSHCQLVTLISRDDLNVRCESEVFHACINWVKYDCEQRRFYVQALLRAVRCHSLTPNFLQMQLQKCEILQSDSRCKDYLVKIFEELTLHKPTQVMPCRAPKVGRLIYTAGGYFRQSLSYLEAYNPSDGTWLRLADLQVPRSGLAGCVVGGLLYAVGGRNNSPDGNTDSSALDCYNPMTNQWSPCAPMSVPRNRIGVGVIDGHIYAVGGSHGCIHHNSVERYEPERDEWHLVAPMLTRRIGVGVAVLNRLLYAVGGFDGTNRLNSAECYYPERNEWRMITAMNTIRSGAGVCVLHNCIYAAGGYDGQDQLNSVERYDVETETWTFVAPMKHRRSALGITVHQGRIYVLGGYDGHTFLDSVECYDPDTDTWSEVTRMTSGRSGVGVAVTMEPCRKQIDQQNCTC
CRFR2-BP ag – agonists of CRF-BP/CRF-R2 complex, primary screen, cell-based, HEK293, calcium dye fluorescence, uHTS. calcium dye fluorescence (FLIPR); percent of saturating CRF peptide response. CRF-binding protein / CRF receptor 2 complex (human). AID 588473, 2011. activation, % at 13.2 µM. 350,000 compounds, 0.46% hits;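 active means activation of at least 50%, plus an integration ratio under a set limit after plate pattern correction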;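 further: plate controls were neutral control wells without compound for no effect and CRF at EC100 for full effect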
CRFBP-R2 block – antagonists of CRF-BP/CRF-R2 complex, primary screen, cell-based, HEK293, calcium dye fluorescence, uHTS; CRF-induced calcium fluorescence; inhibition, % at 11.8 µM; 350,000 compounds, 0.59% hits; AID 588475, 2011;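 active means inhibition of the ligand-induced calcium signal above about 50% at the single tested concentration, limit read from the data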
RTF Ca sens inh – cardiac RTF calcium sensitivity inhibitors, primary screen, biochemical, IANBD-TnC fluorescence, EC70 calcium; IANBD-labeled cardiac RTF, Ca2+ fluorescence; inhibition, % at 7.15 µM; 340,000 compounds, 0.12% hits;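 active means inhibition above the mean inhibition of all tested compounds plus 3 SD, cut at about 17% in these data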;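 further: assay run at fixed EC70 calcium of 1.6 mM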
C-LANA FP – inhibitors of KSHV C-LANA binding to DNA, primary screen, biochemical, fluorescence polarization, FAM-LBS DNA, MBP-C-LANA, single point; Kaposi's sarcoma herpesvirus LANA C-terminal domain (residues 932-1162) DNA binding; inhibition, % at 9 µM; 340,000 compounds, 0.078% hits; AID 504423, 2011;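 active means highest replicate inhibition at or above 60% at 9 µM, even if other replicates fall short; inactive means all replicates below 60% inhibition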;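 further: 0% = neutral control wells and 100% = 4 µM acridine orange control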
* = called active by the depositor; i = inactive; . = no result given; + = active, no number. A selection: hits, their analogues and other compounds. The true share with any hit is near 1.3%.

SMILES	cardiac RTF act	Keap1-Nrf2 PPI	CRFR2-BP ag	CRFBP-R2 block	RTF Ca sens inh	C-LANA FP
O=C(NCc1cc(C(F)(F)F)ccc1Cl)c1cccc2c1C(=O)c1ccc(N3CCC(N4CCCCC4)CC3)cc1S2(=O)=O	.	.	31	-22	.	.
COc1cccc(CSc2nnc(C(F)(F)F)n2Cc2ccc(F)cc2)c1	2	-3	-2	64*	6	1
O=[N+]([O-])c1cccc(C=NNc2ccc3ccccc3n2)c1O	-6	4	-1	78*	2	1
O=C(NCc1ccc(OC(F)(F)F)cc1)c1cccc2c1C(=O)c1ccc(N3CCCC3)cc1S2(=O)=O	-6	0	102*	-49	-18	-1
CNC(=O)C1CCN(S(=O)(=O)c2c(C)noc2/C=C/c2ccc(OC)cc2)CC1	6	-2	54*	-54	-5	-1
C[C@H]1CN([C@@H](C)CO)C(=O)CCCn2cc(nn2)CO[C@@H]1CN(C)S(=O)(=O)c1ccc2ccccc2c1	.	.	-1	0	.	.
C#CCN1c2ccccc2Sc2cccnc21	30*	-2	0	-1	-40	0
Cc1ccc(NC(=O)CCC(=O)OC(C)C(=O)c2ccccc2)cc1 (centres undefined)	-9	-1	-2	-4	-3	0
CC(CN1c2ccccc2Sc2ccccc21)N(C)C (centres undefined)	-2	0	1	-21	14	0
CCCOc1ncnc2c1[nH]c1ccc(C)cc12	.	.	-6	-15	.	.
COc1cccc(/C(O)=C/c2nc3ccc(C(=O)NCCc4ccc(Cl)cc4)cc3[nH]c2=O)c1	99*	-1	140*	-244	-3	1
COc1ccc(OC)c(NC(=O)C(=O)NNC(=O)C23CC4CC(CC(C4)C2)C3)c1	.	2	55*	21	.	0
Cc1ccc(-c2ccccc2C2=CC(=O)CC(C)(C)C2=O)cc1	.	.	7	-1	.	.
COc1ccc(C2=C/C(=C/c3cccnc3)C(=O)O2)cc1OC	4	-6	144*	-104	-10	-2
Cc1ccc(Oc2nc3c(c(=O)n(Cc4ccccc4F)c(=O)n3C)n2C)cc1	2	-1	2	40	1	-1
C/C(=N\Nc1ncnc2sc(C)c(C)c12)c1ccccn1	-2	1	64*	-139	-15	1
O=C(NCN1CCOCC1)c1cnccn1	-2	-3	1	14	-1	-2
O=C1NCN(CCO)CN1	-2	-9	0	4	-3	1
Cc1cc2nc(/C(C#N)=C\c3ccc(-c4ccccc4C(=O)O)o3)[nH]c2cc1C	52*	-13	100*	-63	-43	-12
CC(=O)Nc1cccc(C(=O)/C=C/c2ccc(N(C)C)cc2)c1	73*	-37	196*	-219	-81	6
CC1C/C(=N\NC(=O)c2cccnc2)CC(C)(C)C1 (centres undefined)	0	-5	0	-1	-3	2
Cc1ccc(/C=C2\Oc3cc(OCC(=O)NN)ccc3C2=O)o1	1	-4	0	1	-13	1
CC(NC(=O)Nc1ccc(Cl)cc1)c1ccc2c(c1)OCO2 (centres undefined)	-1	0	-1	0	0	1
CCOC(=O)c1c(NC(=O)c2ccc(N3C(=O)[C@@H]4[C@H](C3=O)[C@H]3C=C[C@@H]4C3)cc2)sc2c1CC(C)CC2 (some centres undefined)	3	-4	0	-11	-16	-1
C/C(=N\NC(=S)Nc1ccccc1C)C1Cc2ccccc2C(=O)O1 (centres undefined)	1	-4	-3	9	5	0
SMILES	cardiac RTF act	Keap1-Nrf2 PPI	CRFR2-BP ag	CRFBP-R2 block	RTF Ca sens inh	C-LANA FP
COC(=O)c1c(C#N)c(N)nc2c1CCCC2	-5	-1	-1	-6	-3	-1
CN(C)c1ccc(/C=C/c2nc3ccccc3c(=O)n2-c2ccc(C(=O)O)cc2)cc1	538*	-274	22	-24	-498	-1
N=c1oc2c3c4c(cc2cc1C(=O)Nc1ccccc1)CCCN4CCC3	+	-5	271*	-317	i	-1
COC(=O)c1ccccc1NC1=C/C(=N\S(=O)(=O)c2cccs2)c2ccccc2C1=O	1	-1	-7	12	-1	0
COc1ccc([N+](=O)[O-])cc1NC(=O)C(C)Sc1ccc(C)cc1 (centres undefined)	-2	-2	0	0	5	0
N#C/C(=N/Nc1ccc([N+](=O)[O-])cc1)C(=N)N1CCCCC1	-2	-7	0	25	3	-2
Cc1ccc(S(=O)(=O)N2CCOCC2)cc1C(=O)NC1CCN(Cc2ccccc2)CC1	-3	-3	3	56*	-3	1
COC(=O)CC(NC(=O)c1ccc(C)cc1)c1ccccc1 (centres undefined)	-1	-2	0	16	-15	0
O=C1c2cccc3c([N+](=O)[O-])ccc(c23)C(=O)N1c1ccc(Cl)cn1	11	-2	19	91*	-24	5
O=C1/C(=C\c2cc(Cl)c(O)c(Cl)c2)SC(=S)N1Cc1ccccc1	525*	-35	187*	-119	i	-22
Cc1ccccc1NC1=NC(=S)N(c2ccccc2)C12CCCCC2	6	2	2	61*	-1	1
CCOC(=O)c1c(C(F)(F)C(F)(F)C(F)(F)C(F)(F)F)n[nH]c1C	3	3	6	54*	-3	2
COC(=O)c1cc2c(=O)c3ccccc3oc2nc1/C=C/N(C)C	48*	-9	198*	-173	-41	-6
COC(=O)c1c(NC(=O)CN2CCC3(O)CCCCC3C2c2ccc(OC)cc2OC)sc(C)c1C (centres undefined)	5	0	2	6	-18	0
COc1cc2c3nnc(-c4ccc(F)cc4)c-3cn(Cc3cccc(C)c3)c2cc1OC	18	8	5	-17	-34	26
O=Cc1ccc(-c2ccccc2C(=O)O)o1	6	2	-2	9	2	1
COc1cccc(-n2c(=O)c3sccc3n(CC(=O)NC3CCCC3)c2=O)c1	-4	-7	1	8	-1	-2
CN(c1ccccc1)S(=O)(=O)c1cccc(NC(=O)COc2cccc([N+](=O)[O-])c2)c1	3	-2	-3	52*	-11	-1
CCOC(=O)c1sc(NC(=O)c2cc(-c3ccc(C)cc3)nc3ccccc23)c(C#N)c1C	-4	4	47	17	1	0
Cc1c(-c2ccc(Cl)cc2)[n+](=O)c(-c2ccccc2)cn1[O-]	.	.	0	111*	.	.
